Values joined by “and” are separate entries in the source; they are usually repeats but may differ in a detail not shown here. Identical values can stand only once. Results filed as inconclusive are left out. Some compounds were tested as several samples or in several runs, with calls that do not always agree. Active and inactive are the calls of the source. Unless noted, the call rests on the fitted dose curve; in most records, active means well fitted curve in the direction sought with a large enough effect in the repeat runs; inconclusive means weak or mixed curves; inactive means no such curve, though single readings can be large; an effect the other way counts as inactive or inconclusive.
Tests used:
[1] = qHTS assay to identify small molecule antagonists of the glucocorticoid receptor (GR) signaling pathway - cell viability counter screen (AID 720693); further: nearly all actives have a fitted effect of over 55% in size; further: potency means the concentration at half of the fitted maximal effect
[2] = qHTS assay for identifying genotoxic compounds that show differential cytotoxicity against isogenic chicken DT40 cell lines with known DNA damage response pathways - wild type cell line (AID 743012); further: nearly all actives have a fitted effect of over 60% in size; further: potency means the concentration at half of the fitted maximal effect
Procedure, shortened: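 Quantitative HTS on parental DT40 cells: 40 h compound treatment at 37 C/5% CO2, with viability then determined by CellTiter-Glo luminescence. Values serve as the DNA repair-proficient reference for differential cytotoxicity.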

[3] = qHTS assay for identifying genotoxic compounds that show differential cytotoxicity against isogenic chicken DT40 cell lines with known DNA damage response pathways - Rev3 mutant cell line (AID 743014); further: nearly all actives have a fitted effect of over 55% in size; further: potency means the concentration at half of the fitted maximal effect
[4] = qHTS assay for identifying genotoxic compounds that show differential cytotoxicity against isogenic chicken DT40 cell lines with known DNA damage response pathways - Rad54/Ku70 mutant cell line (AID 743015); further: nearly all actives have a fitted effect of over 60% in size; further: potency means the concentration at half of the fitted maximal effect
[5] = qHTS assay to identify small molecule antagonists of the androgen receptor (AR) signaling pathway - cell viability counter screen (AID 743033; further: nearly all actives have a fitted effect of over 45% in size; further: potency means the concentration at half of the fitted maximal effect)
[6] = qHTS assay to identify small molecule antagonists of the androgen receptor (AR) signaling pathway using the MDA cell line - cell viability counter screen (AID 743041; further: nearly all actives have a fitted effect of over 45% in size)
Procedure, shortened: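 R1881-driven MDA-kb2 AR-luc cells, 3,000/well, were dosed with library compounds for 16 h; cell health came from CellTiter-Fluor fluorescence in the reporter wells.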

[7] = qHTS assay to identify small molecule antagonists of the thyroid receptor (TR) signaling pathway - cell viability counter screen (AID 743064); further: nearly all actives have a fitted effect of over 50% in size; further: potency means the concentration at half of the fitted maximal effect
Procedure, shortened: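 GH3.TRE-Luc cells, 4 h pre-plating; cpd + T3 1 nM final; 37 °C 23.5 h; CellTiter-Fluor 30 min; fluorescence read.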

[8] = qHTS assay to identify small molecule antagonists of the thyroid receptor (TR) signaling pathway (AID 743065); further: nearly all actives have a fitted effect of over 55% in size; further: potency means the concentration at half of the fitted maximal effect
Procedure, shortened: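 Antagonism measured as loss of luciferase signal in GH3 cells stably carrying a TRE-luciferase reporter, co-treated with compound and T3 (1 nM final) for 23.5 h at 37 C. Viability was read in the same well by CellTiter-Fluor.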

[9] = tested on: thyroid hormone receptor (rat, GH3 cells); test: qHTS assay to identify small molecule agonists of the thyroid receptor (TR) signaling pathway (AID 743066; calls by dose curve)
[10] = target: Estrogen receptor (Homo sapiens) (UniProt P03372); test: qHTS assay to identify small molecule antagonists of the estrogen receptor alpha (ER-alpha) signaling pathway (AID 743069; active means well fitted curve in the direction sought with a large enough effect in the signal ratio in the repeat runs, not every such curve was filed as active; the % refers to the signal ratio)
Procedure, shortened: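 Compound effects are measured against 17beta-estradiol stimulation in HEK293 cells with a UAS-controlled beta-lactamase reporter for ER-alpha. Exposure lasts 18 hr at 37C; LiveBLAzer B/G FRET substrate follows for 2 hr at room temperature.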

[11] = qHTS assay to identify small molecule antagonists of the estrogen receptor alpha (ER-alpha) signaling pathway - cell viability counter screen (AID 743074; calls by dose curve;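 further: HEK293 cells carrying ER-alpha-UAS-bla reporter stimulated with 17beta-estradiol; nearly all actives have a fitted effect of over 45% in size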)
[12] = target: Estrogen receptor (Homo sapiens) (UniProt P03372); test: qHTS assay to identify small molecule agonists of the estrogen receptor alpha (ER-alpha) signaling pathway (AID 743075; calls by dose curve)
[13] = target: Estrogen receptor (Homo sapiens) (UniProt P03372); test: qHTS assay to identify small molecule agonists of the estrogen receptor alpha (ER-alpha) signaling pathway using the BG1 cell line (AID 743079); further: nearly all actives have a fitted effect of over 20% in size
[14] = qHTS assay to identify small molecule antagonists of the estrogen receptor alpha (ER-alpha) signaling pathway using the BG1 cell line (AID 743080; calls by dose curve;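 further: BG1 cells stimulated with 17beta-estradiol alongside compound; series mostly up to about 70 µM; nearly all actives have a fitted effect of over 25% in size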)
Procedure, shortened: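 BG1-Luc-4E2 cells (endogenous full-length ER-alpha, 4xERE luciferase) hormone-starved 5 days in charcoal-stripped FBS, plated 4,000/well for 24 h, then compound plus 17beta-estradiol for 21.5 h at 37 C; ONE-Glo luminescence read.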

[15] = qHTS assay to identify small molecule antagonists of the estrogen receptor alpha (ER-alpha) signaling pathway using the BG1 cell line - cell viability counter screen (AID 743081);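 further: compound given together with 17beta-estradiol as the ER stimulus; nearly all actives have a fitted effect of over 45% in size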; further: potency means the concentration at half of the fitted maximal effect
Aromatase (Homo sapiens) = Aromatase (Homo sapiens) (UniProt P11511); test: qHTS assay to identify aromatase inhibitors (AID 743083); further: nearly all actives have a fitted effect of over 55% in size; further: potency means the concentration at half of the fitted maximal effect
[16] = qHTS assay to identify aromatase inhibitors - cell viability counter screen (AID 743084); further: potency means the concentration at half of the fitted maximal effect
[17] = target: Androgen receptor (Homo sapiens) (UniProt P10275); test: qHTS assay to identify small molecule agonists of the androgen receptor (AR) signaling pathway (AID 743036; active means well fitted activation curve with a large enough effect in the signal ratio in the repeat runs, with a control signal flat, not every such curve was filed as active; the % refers to the signal ratio)
Procedure, shortened: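 AR-bla HEK293 cells, 2,000/well; 4 h preincubation 37C/5% CO2; compound (DMSO) 16 h at 37C; LiveBLAzer B/G FRET substrate 2 h RT; fluorescence intensity read-out.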

[18] = target: Androgen receptor (Homo sapiens) (UniProt P10275); test: qHTS assay to identify small molecule antagonists of the androgen receptor (AR) signaling pathway using the MDA cell line (AID 743042; further: nearly all actives have a fitted effect of over 55% in size; further: potency means the concentration at half of the fitted maximal effect)
Procedure, shortened: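 Antagonist mode: compounds plus R1881 agonist added to MDA-kb2 AR-luc cells, incubated 16 h at 37C. Luciferase reporter luminescence quantified, with multiplexed CellTiter-Fluor readout for cell viability.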

[19] = target: Androgen receptor (Homo sapiens) (UniProt P10275); test: qHTS assay to identify small molecule agonists of the androgen receptor (AR) signaling pathway using the MDA cell line (AID 743040; further: nearly all actives have a fitted effect of over 20% in size)
Procedure, shortened: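 After a 5 h incubation at 37C and 0% CO2, MDA-kb2 reporter cells were dosed with compounds in DMSO and kept 16 h under the same conditions. Luciferase activity was then read as luminescence with ONE-Glo.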

Measured: Potency

Sequence of Aromatase (Homo sapiens) (P11511 whole entry, looked up): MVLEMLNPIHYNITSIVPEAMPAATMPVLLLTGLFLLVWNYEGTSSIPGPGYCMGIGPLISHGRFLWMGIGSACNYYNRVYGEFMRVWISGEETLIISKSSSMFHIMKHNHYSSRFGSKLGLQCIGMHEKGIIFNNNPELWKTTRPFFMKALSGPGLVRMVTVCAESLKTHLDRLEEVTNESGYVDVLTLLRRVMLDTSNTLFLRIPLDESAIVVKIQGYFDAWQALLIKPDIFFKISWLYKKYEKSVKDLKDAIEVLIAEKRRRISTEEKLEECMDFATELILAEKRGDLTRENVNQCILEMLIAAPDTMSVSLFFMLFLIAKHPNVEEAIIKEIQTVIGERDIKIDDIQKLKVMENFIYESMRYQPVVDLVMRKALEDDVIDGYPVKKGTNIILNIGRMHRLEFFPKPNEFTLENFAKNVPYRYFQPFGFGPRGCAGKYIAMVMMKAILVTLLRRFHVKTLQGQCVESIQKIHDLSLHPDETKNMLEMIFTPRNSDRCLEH
Sequence of Estrogen receptor (Homo sapiens) (P03372 whole entry, looked up): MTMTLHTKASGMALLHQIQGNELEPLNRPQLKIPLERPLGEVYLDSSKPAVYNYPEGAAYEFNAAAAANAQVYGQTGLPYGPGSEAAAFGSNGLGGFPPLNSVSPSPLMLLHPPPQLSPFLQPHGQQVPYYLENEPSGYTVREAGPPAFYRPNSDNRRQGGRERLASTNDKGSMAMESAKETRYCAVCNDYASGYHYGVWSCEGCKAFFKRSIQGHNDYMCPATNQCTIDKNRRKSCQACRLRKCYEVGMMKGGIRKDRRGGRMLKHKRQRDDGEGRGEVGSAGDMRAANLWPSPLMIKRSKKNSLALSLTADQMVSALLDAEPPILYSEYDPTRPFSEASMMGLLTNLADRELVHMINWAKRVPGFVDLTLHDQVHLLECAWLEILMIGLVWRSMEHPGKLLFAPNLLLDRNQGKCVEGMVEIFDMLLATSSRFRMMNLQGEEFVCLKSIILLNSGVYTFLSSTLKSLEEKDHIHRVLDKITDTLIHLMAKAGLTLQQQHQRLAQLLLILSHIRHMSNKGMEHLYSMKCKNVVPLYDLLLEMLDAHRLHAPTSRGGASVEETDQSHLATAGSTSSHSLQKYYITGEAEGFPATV
Sequence of Androgen receptor (Homo sapiens) (P10275 whole entry, looked up): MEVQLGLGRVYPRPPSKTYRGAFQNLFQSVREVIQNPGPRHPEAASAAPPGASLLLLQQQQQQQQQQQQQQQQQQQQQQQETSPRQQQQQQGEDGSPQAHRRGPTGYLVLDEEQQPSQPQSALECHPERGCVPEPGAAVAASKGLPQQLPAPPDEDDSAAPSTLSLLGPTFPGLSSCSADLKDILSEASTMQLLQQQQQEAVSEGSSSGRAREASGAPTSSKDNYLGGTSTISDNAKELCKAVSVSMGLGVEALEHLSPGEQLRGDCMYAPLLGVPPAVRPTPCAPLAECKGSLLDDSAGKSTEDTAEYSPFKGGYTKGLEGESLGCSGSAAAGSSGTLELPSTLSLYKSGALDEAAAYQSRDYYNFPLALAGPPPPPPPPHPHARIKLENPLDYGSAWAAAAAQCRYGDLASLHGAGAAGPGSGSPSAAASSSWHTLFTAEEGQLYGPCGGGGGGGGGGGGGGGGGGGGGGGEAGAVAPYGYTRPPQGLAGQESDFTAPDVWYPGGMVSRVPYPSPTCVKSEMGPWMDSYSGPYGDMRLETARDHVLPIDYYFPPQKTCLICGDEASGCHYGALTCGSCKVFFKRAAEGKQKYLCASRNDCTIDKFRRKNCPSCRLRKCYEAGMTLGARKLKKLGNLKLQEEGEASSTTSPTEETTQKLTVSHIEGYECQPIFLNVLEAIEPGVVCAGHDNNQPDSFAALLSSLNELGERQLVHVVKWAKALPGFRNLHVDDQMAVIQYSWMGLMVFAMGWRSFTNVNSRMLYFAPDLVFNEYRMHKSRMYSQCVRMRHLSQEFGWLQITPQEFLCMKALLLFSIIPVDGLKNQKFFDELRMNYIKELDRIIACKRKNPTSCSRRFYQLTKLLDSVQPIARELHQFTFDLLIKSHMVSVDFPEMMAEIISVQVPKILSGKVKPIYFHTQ

CCCCCCCCCCCCCCN(C)C
not listed: [17] | [18] | [19]
inactive: all other assays above

C=CC(=O)O
not listed: [17] | [18] | [19]
inactive: all other assays above

CC(C)C(=O)OCCOc1ccccc1
not listed: [17] | [18] | [19]
inactive: all other assays above

CCC(C)(C)C(=O)O
not listed: [13] | [19]
inactive: all other assays above

C1=CCC2CC=CC2C1 (centres undefined)
not listed: [10] | [12] | [13] | [14]
inactive: all other assays above

O=C(O)CCC(=O)c1ccc(-c2ccccc2)cc1
not listed: [7] | [8] | [9] | [10] | [12] | [13] | [14] | [17]
inactive: all other assays above

CC(=O)OCC(C)C
not listed: [7] | [8] | [9] | [10] | [11] | [13] | [14] | [19]
inactive: all other assays above

CC(=O)OCCC1CCCCC1
not listed: [17] | [18] | [19]
inactive: all other assays above

O=C1CC[C@@H](C(=O)O)N1
not listed: [6] | [10] | [12] | [13] | [14]
inactive: all other assays above

O=c1[nH][nH]c(=O)c2cc([N+](=O)[O-])ccc12
not listed: [17] | [18] | [19]
inactive: all other assays above

CNS(=O)(=O)c1cc(C(=O)N2CCC(CCN3C4CCC3CC(n3c(C)nc5ccccc53)C4)(c3cccc(F)c3)CC2)c(Cl)cc1F (centres undefined)
inactive: [19] | [11] | [15]
active: [1] 54.9 µM | [2] 3.06 µM | [3] 5.45 µM | [4] 6.11 µM | [5] 15.5 µM | [18] 34.4 µM | [7] 54.5 µM | [8] 48.6 µM | Aromatase (Homo sapiens) 68.6 µM

Nc1ccc(F)cc1
not listed: [10] | [11]
inactive: all other assays above

CCCCC(CC)COS(=O)(=O)O (centres undefined)
not listed: [17] | [18] | [19]
inactive: all other assays above

CC[C@H]1OC(=O)[C@H](C)[C@@H](O[C@H]2C[C@@](C)(OC)[C@@H](O)[C@H](C)O2)[C@H](C)[C@@H](O[C@@H]2O[C@H](C)C[C@H](N(C)C)[C@H]2O)[C@](C)(O)C[C@@H](C)/C(=N\OCOCCOC)[C@H](C)[C@@H](O)[C@]1(C)O
inactive and 10.2 µM (active): [16]
inactive and 8.07 µM (active): [3]
inactive and 32.1 µM (active): [7]
inactive and 18.1 µM (active): [15]
inactive and 14.3 µM (active): [2] | [4]
not listed: [17] | [18] | [19]
inactive: all other assays above

O=C(c1ccccc1)C1CCC1
not listed: [17] | [18] | [19]
inactive: all other assays above

CN1C(CSCC(F)(F)F)Nc2cc(Cl)c(S(N)(=O)=O)cc2S1(=O)=O (centres undefined)
active: [2] 11.9 µM | [3] 26.6 µM | [4] 23.7 µM
inactive: all other assays above

— PubChem BioAssay (Tox21)
